# Assay results reported in the supplement of paper PMC8975748.
# Counter-ions that a name gives are not always drawn. ± gives the standard deviation of the averaged measurements.
# Assays:
# [1] = tested on: Saccharomyces cerevisiae BY4741 SeMeCo community; experiment: mean cell size (pixel area) (pixels); higher = larger cells; details: 10 µM; 24 h; SM minimal medium
# Outline: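 A fluorescent Saccharomyces cerevisiae BY4741 community carrying four plasmids was used, with each plasmid complementing one auxotrophy and bearing a fluorescent marker. An overnight preculture at OD600 = 1.0 was diluted to OD600 = 0.3, and 70 µl went into 384-well plates acoustically predosed with drug (final 10 µM) in SM medium for 24 h. After paraformaldehyde fixation, cells were imaged by automated confocal microscopy and analysed in Harmony, giving the mean cell pixel area per well. Each value is the average of 3 replicates. Same SeMeCo high-content imaging drug screen: Selleck FDA-approved drugs at 10 µM, 24 h in SM medium, 384-well plates, 3 replicates.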
# [2] = tested on: Saccharomyces cerevisiae BY4741 SeMeCo community; experiment: z-score of prototroph abundance vs DMSO median; higher = larger share of this subpopulation than in DMSO controls; details: 10 µM; 24 h; SM minimal medium; subpopulation (auxotrophy): Prototroph
# Outline: (§1)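 A Saccharomyces cerevisiae BY4741 community carried four plasmids, each restoring one auxotrophy and encoding a distinct fluorescent protein. It was pre-grown overnight to OD600 1.0, diluted to 0.3, and 70 µl was added to 384-well plates acoustically predosed with library drugs (10 µM final), then grown 24 h in minimal SM medium. Cells were paraformaldehyde-fixed and imaged by automated confocal microscopy, with single-auxotroph fluorescent strains setting thresholds and autofluorescence correction. Each subpopulation's abundance was scored as a z-score against the vehicle-well median.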
# [3] = tested on: Saccharomyces cerevisiae BY4741 SeMeCo community; experiment: z-score of subpopulation abundance vs DMSO median, subpopulation auxotrophic for M; higher = larger share of this subpopulation than in DMSO controls; details: 10 µM; 24 h; SM minimal medium; subpopulation (auxotrophy): M
# Outline: as §1
# [4] = tested on: Saccharomyces cerevisiae BY4741 SeMeCo community; experiment: z-score of subpopulation abundance vs DMSO median, subpopulation auxotrophic for U; higher = larger share of this subpopulation than in DMSO controls; details: 10 µM; 24 h; SM minimal medium; subpopulation (auxotrophy): U
# Outline: as §1
# [5] = tested on: Saccharomyces cerevisiae BY4741 SeMeCo community; experiment: z-score of subpopulation abundance vs DMSO median, subpopulation auxotrophic for H; higher = larger share of this subpopulation than in DMSO controls; details: 10 µM; 24 h; SM minimal medium; subpopulation (auxotrophy): H
# Outline: as §1
# [6] = tested on: Saccharomyces cerevisiae BY4741 SeMeCo community; experiment: z-score of subpopulation abundance vs DMSO median, subpopulation auxotrophic for LU; higher = larger share of this subpopulation than in DMSO controls; details: 10 µM; 24 h; SM minimal medium; subpopulation (auxotrophy): LU
# Outline: as §1
# [7] = tested on: Saccharomyces cerevisiae BY4741 SeMeCo community; experiment: z-score of subpopulation abundance vs DMSO median, subpopulation auxotrophic for LM; higher = larger share of this subpopulation than in DMSO controls; details: 10 µM; 24 h; SM minimal medium; subpopulation (auxotrophy): LM
# Outline: as §1
# [8] = tested on: Saccharomyces cerevisiae BY4741 SeMeCo community; experiment: z-score of subpopulation abundance vs DMSO median, subpopulation auxotrophic for UM; higher = larger share of this subpopulation than in DMSO controls; details: 10 µM; 24 h; SM minimal medium; subpopulation (auxotrophy): UM
# Outline: as §1
# [9] = tested on: Saccharomyces cerevisiae BY4741 SeMeCo community; experiment: z-score of subpopulation abundance vs DMSO median, subpopulation auxotrophic for HL; higher = larger share of this subpopulation than in DMSO controls; details: 10 µM; 24 h; SM minimal medium; subpopulation (auxotrophy): HL
# Outline: as §1
# [10] = tested on: Saccharomyces cerevisiae BY4741 SeMeCo community; experiment: z-score of subpopulation abundance vs DMSO median, subpopulation auxotrophic for HLU; higher = larger share of this subpopulation than in DMSO controls; details: 10 µM; 24 h; SM minimal medium; subpopulation (auxotrophy): HLU
# Outline: as §1
# [11] = tested on: Saccharomyces cerevisiae BY4741 SeMeCo community; experiment: z-score of subpopulation abundance vs DMSO median, subpopulation auxotrophic for HLM; higher = larger share of this subpopulation than in DMSO controls; details: 10 µM; 24 h; SM minimal medium; subpopulation (auxotrophy): HLM
# Outline: as §1
# [12] = tested on: Saccharomyces cerevisiae BY4741 SeMeCo community; experiment: z-score of subpopulation abundance vs DMSO median, subpopulation auxotrophic for HUM; higher = larger share of this subpopulation than in DMSO controls; details: 10 µM; 24 h; SM minimal medium; subpopulation (auxotrophy): HUM
# Outline: as §1
# [13] = tested on: Saccharomyces cerevisiae BY4741 SeMeCo community; experiment: z-score of subpopulation abundance vs DMSO median, subpopulation auxotrophic for LUM; higher = larger share of this subpopulation than in DMSO controls; details: 10 µM; 24 h; SM minimal medium; subpopulation (auxotrophy): LUM
# Outline: as §1
# [14] = tested on: Saccharomyces cerevisiae BY4741 SeMeCo community; experiment: z-score of subpopulation abundance vs DMSO median, subpopulation auxotrophic for HLUM; higher = larger share of this subpopulation than in DMSO controls; details: 10 µM; 24 h; SM minimal medium; subpopulation (auxotrophy): HLUM
# Outline: as §1
# [15] = tested on: Saccharomyces cerevisiae BY4741 SeMeCo community; experiment: z-score of subpopulation abundance vs DMSO median, subpopulation auxotrophic for HM; higher = larger share of this subpopulation than in DMSO controls; details: 10 µM; 24 h; SM minimal medium; subpopulation (auxotrophy): HM
# Outline: as §1
# [16] = tested on: Saccharomyces cerevisiae BY4741 SeMeCo community; experiment: z-score of subpopulation abundance vs DMSO median, subpopulation auxotrophic for HU; higher = larger share of this subpopulation than in DMSO controls; details: 10 µM; 24 h; SM minimal medium; subpopulation (auxotrophy): HU
# Outline: as §1
SMILES,mean cell size [1],z-score of prototroph abundance [2],z-score of subpopulation abundance [3],z-score of subpopulation abundance [4],z-score of subpopulation abundance [5],z-score of subpopulation abundance [6],z-score of subpopulation abundance [7],z-score of subpopulation abundance [8],z-score of subpopulation abundance [9],z-score of subpopulation abundance [10],z-score of subpopulation abundance [11],z-score of subpopulation abundance [12],z-score of subpopulation abundance [13],z-score of subpopulation abundance [14],z-score of subpopulation abundance [15],z-score of subpopulation abundance [16]
CCCc1cc(C(N)=S)ccn1 [Protionamide],12.4 ± 0.19,0.19,0.32,-0.66,-0.56,-0.68,0.16,0.32,-0.83,-0.42,-0.03,0.47,-0.28,-0.96,–,–
COc1cc([C@@H]2c3cc4c(cc3[C@@H](O[C@@H]3O[C@@H]5CO[C@@H](c6cccs6)O[C@H]5[C@H](O)[C@H]3O)[C@H]3COC(=O)[C@H]23)OCO4)cc(OC)c1O [Teniposide],–,–,1.05,0.19,0.91,0.76,1.46,0.67,–,2.62,1,1.08,–,0.55,0.99,1.34
CC(=O)O[C@H]1C[C@@]2(C)[C@@H](C[C@@H](O)[C@H]3[C@@]4(C)CC[C@@H](O)[C@@H](C)[C@@H]4CC[C@@]32C)/C1=C(\CCC=C(C)C)C(=O)O [Fusidate Sodium],12.64 ± 0.067,-0.65,0,0.34,1.44,0.21,-0.02,-0.27,1.13,1.2,1.04,1.17,-0.25,–,0.57,2
"CO[C@H]1C[C@@H]2CC[C@@H](C)[C@@](O)(O2)C(=O)C(=O)N2CCCC[C@H]2C(=O)O[C@H]([C@H](C)C[C@@H]2CC[C@@H](OP(C)(C)=O)[C@H](OC)C2)CC(=O)[C@H](C)/C=C(\C)[C@@H](O)[C@@H](OC)C(=O)[C@H](C)C[C@H](C)/C=C/C=C/C=C/1C [Ridaforolimus (Deforolimus, MK-8669)]",–,–,-1.24,–,–,5.01,5.98,12.7,13.8,23.1,16.1,29.1,–,21.4,20.9,25.9
Fc1ccc(C(c2ccc(F)cc2)N2CCN(C/C=C/c3ccccc3)CC2)cc1 [Flunarizine 2HCl],12.38 ± 0.06,-1.16,-0.21,–,–,0.52,1.5,-0.39,0.64,0.59,1.25,0.51,1.42,1.3,1.01,0.97
COc1ccc2c3c1O[C@H]1C[C@@H](O)C=C[C@@]31CCN(C)C2 [Galanthamine HBr],11.87 ± 0.11,–,1.78,0.01,0.1,0.01,-0.06,1.03,-0.01,0.43,-0.5,0.61,-0.14,-0.98,–,-0.13
C=C1c2cccc(O)c2C(O)=C2C(=O)[C@]3(O)C(O)=C(C(N)=O)C(=O)[C@@H](N(C)C)[C@@H]3[C@@H](O)[C@H]12 [Methacycline HCl],–,–,0.2,-0.83,2.58,-0.95,0.5,-0.59,1.43,-0.87,0.92,-0.03,-0.23,–,0.54,-0.49
CO[C@@]1(NC(=O)CSC[C@@H](N)C(=O)O)C(=O)N2C(C(=O)O)=C(CSc3nnnn3C)CS[C@@H]21 [Cefminox Sodium],12.6 ± 0.55,-0.58,-0.58,0.77,1.45,0.8,–,–,–,0.47,3.56,-0.35,-0.31,-0.45,-0.24,0.16
CC[C@H]1OC(=O)[C@H](C)[C@@H](O[C@H]2C[C@@](C)(OC)[C@@H](O)[C@H](C)O2)[C@H](C)[C@@H](O[C@@H]2O[C@H](C)C[C@H](N(C)C)[C@H]2O)[C@](C)(O)C[C@@H](C)[C@@H]2N[C@@H](COCCOC)O[C@H]([C@H]2C)[C@]1(C)O [Dirithromycin],12.3 ± 0.27,0.11,0.26,–,-0.21,0.32,0.49,-0.05,-0.09,-0.71,-0.77,-0.1,0.3,-0.46,-0.53,-0.26
CC1(C)S[C@@H]2[C@H](NC(=O)C(C(=O)O)c3ccccc3)C(=O)N2[C@H]1C(=O)O (some centres not stated) [Carbenicillin disodium],12.53 ± 0.098,–,0.64,-0.46,-0.07,-0.26,-0.02,-0.3,–,0.36,-0.53,0.12,-0.76,-0.61,0.66,-0.53
COc1ccnc(C[S+]([O-])c2nc3cc(OC(F)F)ccc3[nH]2)c1OC (configuration not stated) [Pantoprazole],12.4 ± 0.15,-0.32,0.27,-0.43,1.49,0.17,–,-0.26,0.9,1.13,0.09,-0.2,-0.41,–,–,–
Cc1nccn1CC1CCc2c(c3ccccc3n2C)C1=O (configuration not stated) [Ondansetron Hydrochloride Dihydrate],12.3 ± 0.24,–,0.38,1.06,-0.54,-0.34,-0.17,0.75,-0.09,-0.6,-0.48,0.55,–,-0.23,-0.61,0.2
CCN(CC)C(=O)C1(c2ccccc2)CC1CN (configuration not stated) [Milnacipran HCl],12.3 ± 0.28,0.28,-0.86,–,-1.04,0.01,0,0.33,-0.61,-0.08,-0.14,-0.13,0.17,-0.13,-0.8,-0.14
CN1CCN2c3ncccc3Cc3ccccc3C2C1 (configuration not stated) [Mirtazapine],12.38 ± 0.12,0.24,0.18,0.29,-0.51,-0.59,-0.11,–,-0.38,-0.45,-0.85,1.07,-0.74,-0.87,-0.07,–
CCCCCCCCN=c1ccn(CCCCCCCCCCn2ccc(=NCCCCCCCC)cc2)cc1 [Octenidine Dihydrochloride],9.029 ± 0.063,-16.1,-8.04,–,–,14.2,0.87,13.5,20,5.94,27.7,26.9,13.8,–,–,23.6
